Our source for the Percent Effect values is ChEMBL document CHEMBL3988442, “University of Dundee, Small-Polar-MMV Screening Library” (2021).

The target of this assay is Shiga toxin 2 (Escherichia coli O157:H7) (UniProt P09385+P09386). In words: E. coli 0.157:H7 Shiga Toxin SOP - stx2 screening assay. Type of assay: functional. More on the design: scale not given: direction of the effect not stated beside the values. The conditions noted are these: 30 µM.
With `Cc1nc(C)n(CC2CCCN(Cc3nc(C4CC4)no3)C2)n1` (stereo not given), the Percent Effect amounted to 7.13%.

Consider `CC(C)c1ccc(CN2CCC3(CCCN(c4nncs4)C3)C2)cc1` (stereo not given), for which the Percent Effect came out at 5.96%.

`Cc1csc(N2CCN(C(=O)CCNc3ncccn3)CC2)n1`: the Percent Effect was 21.6%.

Turning to `O=C(CCc1cc2n(n1)CCCN(Cc1ccccc1F)C2)NC1CC1`, the Percent Effect was -4.17%.

Take `Cc1cc(NC(=O)c2nc(N3CCCC3)ncc2Cl)nc(C(C)C)n1`: the Percent Effect was -23.7%.

As to `CNc1nc(CNC(=O)Nc2cccc(-c3nnco3)c2)cs1`, the Percent Effect was -22.3%.

As for `Cc1nc(C)n(CC2CCCN(c3ncnc4[nH]ccc34)C2)n1` (stereo not given), the Percent Effect was 2.99%.

In the case of `CCN(CC)C(=O)CN(C)C1CCc2ccccc21` (stereo not given), the Percent Effect is 14.4%.

`Cc1nc(COc2cccc(C#N)c2)no1`: the Percent Effect stood at 0.222%.

In the case of `Cc1n[nH]c(C)c1C1CCCN1C(=O)NCCSC(C)(C)C` (stereo not given), the Percent Effect is -9.79%.

Consider `Cc1cnn(CC2CCCN2Cc2nccn2C)c1` (stereo not given), for which the Percent Effect came out at 7.58%.

With `O=C(N[C@@H]1CN(Cc2ccc3c(c2)OCO3)[C@@H]2CCCO[C@@H]21)C1CC1`, the Percent Effect came to 9.3%.

For the compound `CCC(C)NC(=O)NCCCn1nc2ccccn2c1=O` (stereo not given), the Percent Effect was 22.8%.

Turning to `Cc1cc(C)c(CNC(=O)N2CCCC2C(N)=O)c(=O)[nH]1` (stereo not given), the Percent Effect was -4.4%.

In the case of `CC(C)NC(=O)COc1nc(C(C)C)no1`, the Percent Effect is -17.3%.

Consider `CC(C)c1noc(CCCC(=O)N2CCC(Cc3cccnc3)CC2)n1`, for which the Percent Effect came to 0.87%.

As to `CCC(CC)C(CNC(=O)Nc1ccc(C)cc1)N1CCOCC1` (stereo not given), the Percent Effect is -3.64%.

Take `O=C(c1ccoc1)N1CC[C@@H]2O[C@H](COCc3ccccn3)CC[C@@H]21`: the Percent Effect was -5.78%.

For `Cc1cccc(N2Cc3nc(=O)[nH]n3C2=O)c1`, the Percent Effect was -54.1%.

Turning to `COCC1CC2(CCN(Cc3ccc(OC)cc3)CC2)CN1C(C)C` (stereo not given), the Percent Effect was determined as 1.66%.

With `Cn1cc(CN2CCCN(C(=O)c3cn4ccccc4n3)CC2)cn1`, the Percent Effect was -25.9%.

`O=C(CCC1CCCC1)NCCn1nc(C2CCNC2)c2cccnc21` (stereo not given): the Percent Effect is -19.4%.

Consider `CC(C)COCC(NC(=O)c1cccnc1)c1ccco1` (stereo not given), for which the Percent Effect is 21%.

For the compound `COc1cccc2c1ccn2CCNC(=O)C(C)C`, the Percent Effect was -17%.

`CN(Cc1cnn(C)c1)C(=O)Cn1c(CS(C)(=O)=O)nc2ccccc21`: the Percent Effect is 1.77%.

With `c1cnn(CC2CN(Cc3ccc(-n4ccnc4)cc3)CCO2)c1` (stereo not given), the Percent Effect is -7.92%.

For the compound `CN(Cc1cc2c(cc1OC(F)F)OCO2)Cc1nccn1C`, the Percent Effect is 2.09%.

For the compound `CCn1ncnc1C1CC(=O)NCc2nc3ccccn3c21` (stereo not given), the Percent Effect came to 2.83%.

Regarding `Cc1ccc(N2CCCN(C(=O)C3(C#N)CCCCC3)CC2)nn1`, the Percent Effect came to 4.54%.

Regarding `NC(=O)CN1CCC(NC(=O)c2ccn(-c3cccc(F)c3)n2)CC1`, the Percent Effect is -20%.

Turning to `N#Cc1ccnc(N2CCN(C(=O)Cc3ccc4c(c3)CCO4)CC2)c1`, the Percent Effect was 6.14%.

For `c1ccc(-n2ncc(CNCC3CCCN3c3cccnn3)n2)cc1` (stereo not given), the Percent Effect turned out to be 8.59%.

For the compound `CC(=O)NCCC(=O)NCc1cccnc1-n1cnc2ccccc21`, the Percent Effect is -2.41%.

Turning to `Cc1cn2c(n1)CCC(NC(=O)CCn1ccnn1)C2` (stereo not given), the Percent Effect came to 19.8%.

Take `Cc1nnc(C(C)N2CCN(Cc3ccc4c(c3)OCO4)CC2)o1` (stereo not given): the Percent Effect came to 17.8%.

For the compound `CCn1cnnc1CNC(=O)N1CCOCC1`, the Percent Effect amounted to 7.05%.

Regarding `Cc1nnc(CN2CCCC(c3cc(C(N)=O)[nH]n3)C2)o1` (stereo not given), the Percent Effect is 4.59%.

Consider `CC(Cn1cccn1)NC(=O)NCc1ccc(S(N)(=O)=O)cc1` (stereo not given), for which the Percent Effect was determined as 14.9%.

Turning to `Clc1ccc2cccnc2c1CN1CCCC(Cn2cncn2)C1` (stereo not given), the Percent Effect was -6.27%.

With `COc1cccc(CN2CCCC3(CCN(C(=O)c4ccco4)C3)C2)c1` (stereo not given), the Percent Effect is -1.7%.
